Results taken from PubChem BioAssay (NCI).
The panel holds about 83,000 compounds, 20% with a hit somewhere; the sample as a whole holds those more often.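 Cells were grown in 96-well plates and exposed to the test compound at a single concentration for 48 hours; results are reported as percent growth, with values below 10 considered active.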 A number with no mark means an inactive call. The source made the active and inactive calls.

Tests used:
Experiment in all cases: NCI-60 one-dose screen, 48 h (100 = growth as untreated, 0 = no growth, -100 = all killed)
Settings in all cases: 10 µM unless noted
HCT-15 colon = system: HCT-15 colon
HT29 colon = system: HT29 colon
SNB-75 CNS = system: SNB-75 CNS
SNB-19 CNS = system: SNB-19 CNS
U251 CNS = system: U251 CNS
PC-3 prostate = system: PC-3 prostate
SK-MEL-5 melanoma = system: SK-MEL-5 melanoma
UACC-62 melanoma = system: UACC-62 melanoma
SK-MEL-28 melanoma = system: SK-MEL-28 melanoma

SMILES	growth (HCT-15 colon)	growth (HT29 colon)	growth (SNB-75 CNS)	growth (SNB-19 CNS)	growth (U251 CNS)	growth (PC-3 prostate)	growth (SK-MEL-5 melanoma)	growth (UACC-62 melanoma)	growth (SK-MEL-28 melanoma)
COC1=C(Br)C(=O)C(OC)=C(Br)C1=O	96.1%	106%	103%	95.8%	104%	107%	99.4%	91.2%	117%
CN(C)CCCC1(c2ccc(F)cc2)OCc2cc(-c3ccc(C(F)(F)F)nc3)ccc21 (stereo not drawn)	78.4%	64.8%	41.7%	76.7%	57.1%	68.7%	75.3%	86.1%	81%
Cc1c(C)c2c(c(C)c1NC(=O)CCCCCCC(=O)O)CCC(C)(CCCC(C)CCCC(C)CCCC(C)C)O2 (stereo not drawn)	55%	39.8%	93.9%	101%	68.9%	69.7%	81%	89.1%	96.1%
Brc1ccc(Cn2nnnc2-c2ccn(-c3ccccc3)n2)cc1	83%	63.6%	90.1%	78.9%	75.7%	60.8%	74%	53%	95.3%
COc1ccc(NC(=O)c2ccc3c(c2)nc(-c2cc4ccccc4[nH]c2=O)n3-c2cc(C(C)(C)C)[nH]n2)cc1	95.5%	106%	76.2%	75.4%	85.6%	79.1%	84%	85.6%	93.2%
NC1=C(C/C(N)=N\O)C(c2ccccc2Cl)c2c(ccc3ccccc23)O1 (stereo not drawn)	47.7%	97.1%	75.2%	86.8%	91.3%	74.2%	86.8%	52.2%	80.2%
Cc1ccc(-c2ccc(/C=C(\C#N)c3nc(-c4ccco4)cs3)o2)cc1	69.2%	102%	84.9%	99.6%	98.7%	100%	87.8%	87.5%	112%
Cc1ccc(S(=O)(=O)Nc2ccc(-c3cc(-c4cccc(F)c4)c(C#N)c(=O)[nH]3)cc2)cc1	58.2%	54.6%	85%	84.3%	71%	68.8%	82%	60.3%	97.4%
COc1c(N)c2c(c([N+](=O)[O-])c1OC)C(=O)OC2	105%	102%	98.7%	102%	110%	96.7%	113%	102%	108%
Cc1ccc(Cc2cnc(NC(=O)/C=C/c3cccc(C)c3)s2)cc1	7.04% (active)	0.0384% (active)	-23.6% (active)	13.4%	9.32% (active)	30.3%	12.6%	16.3%	50.3%
CC1(C)C(=O)/C(=C\c2cccnc2)C[C@]2(C)[C@H]3CC[C@@H]4[C@@H](C(=O)/C=C/c5ccncc5)CC[C@@]4(C)[C@]3(C)CC[C@@H]12	-36% (active)	9.87% (active)	62.6%	15.1%	-7.74% (active)	19.5%	-10.9% (active)	-26.7% (active)	26.7%
O=C1/C(=C\C(Cl)=C/c2ccc([N+](=O)[O-])cc2)SC(=S)N1CCc1ccc(O)cc1	-49.9% (active)	-15.3% (active)	-27.7% (active)	-59.7% (active)	-88% (active)	-14.8% (active)	-78.9% (active)	-30.8% (active)	-61.2% (active)
COc1cc(C(=O)/C=C/c2cc(-c3ccc4c(c3)OCO4)n[nH]2)cc(OC)c1OC	19.6%	3.4% (active)	26.7%	33.2%	5.54% (active)	6.51% (active)	63%	55.7%	76.2%
C=C(C)[C@@H]1CC[C@]2(C(=O)N3CCCNCC3)CC[C@]3(C)[C@H](CC[C@@H]4[C@@]5(C)CCC(=O)C(C)(C)[C@@H]5CC[C@]43C)[C@@H]12	84.1%	61%	56.9%	91.2%	78%	78.3%	94.1%	99.1%	103%
c1ccc2[nH]c(-c3cc(-c4ccc5c(c4)OCO5)n[nH]3)nc2c1	56.7%	67.5%	33.8%	68.3%	36.6%	50.4%	13.2%	49.7%	71.3%
CC1(C)CC[C@]2(C(=O)NCCNCCN)CC[C@]3(C)C(=CC[C@@H]4[C@@]5(C)CCC(=O)C(C)(C)[C@@H]5CC[C@]43C)[C@@H]2C1	27%	-2.78% (active)	69.8%	56.1%	-69.7% (active)	40.9%	87.6%	-89.3% (active)	38.6%
COc1ccc(OCC(CO)N2CCN(c3ccccc3)CC2)cc1 (stereo not drawn)	102%	98.2%	97.4%	96.6%	97.3%	84.6%	104%	97.2%	103%
C=C(C)[C@@H]1CC[C@]2(C)[C@H](CC=C3[C@@H]4CC(C)(C)CC[C@]4(C(=O)OC)CC[C@]32C)[C@@]1(C)CC/C(N)=N/O	18.5%	24.3%	101%	67.9%	-81.8% (active)	26.6%	-19.9% (active)	58.6%	60.9%
N#Cc1c(-c2ccco2)nc2c(c(-c3ccccc3)nn2-c2ccccc2)c1-c1ccc(O)cc1	38.4%	30.2%	71.1%	95.9%	61.6%	23.8%	87.1%	89.2%	74.7%
NC1(N)C=CC2=C(C=C1)C1(N)C3=C(C=CC(N)(N)C=C3)N2C2(N)C3=C(C=CC(N)(N)C=C3)N1C1=C2C=CC(N)(N)C=C1	94.7%	94.4%	93.9%	101%	83.3%	72.2%	75%	81.5%	99.1%
Cc1cc2nc3c4cc(O)ccc4n(CCN(C)C)c3nc2cc1C	-29.3% (active)	1.97% (active)	-5.77% (active)	2.18% (active)	3.44% (active)	6.53% (active)	-27.4% (active)	-49.5% (active)	-8.23% (active)
CC1(C)C=CC[C@]2(C)[C@H]3CC[C@@H]4[C@H]5[C@H](C(=O)/C=C/c6cccnc6)CC[C@]5(CO)CC[C@@]4(C)[C@]3(C)CC[C@@H]12	-61.7% (active)	-28% (active)	-89.8% (active)	-90.4% (active)	-90.8% (active)	-41.1% (active)	-99.3% (active)	-63.2% (active)	-92% (active)
NC1=NN(c2ccccc2)C(=O)/C1=C/c1ccc(Cl)cc1	99.4%	102%	105%	96.9%	98.1%	82.8%	101%	81.2%	95%
CC1(C)CC[C@]2(CO)CC[C@]3(C)C(=CC[C@@H]4[C@@]5(C)CC[C@H](NCO)C(C)(C)[C@@H]5CC[C@]43C)[C@@H]2C1	-76.1% (active)	-43.2% (active)	-2.38% (active)	17.8%	-79.4% (active)	7.13% (active)	-2.6% (active)	-73% (active)	60.8%
C[C@H]1[C@H]2C3=CC[C@@H]4[C@@]5(C)C/C(=C/c6ccco6)C(=O)C(C)(C)[C@@H]5CC[C@@]4(C)[C@]3(C)CC[C@@]2(C(=O)N2CCOCC2)CC[C@@H]1C	40.2%	28.9%	99.4%	71.3%	49.1%	39.1%	72.1%	60.5%	69.7%
Cc1cc2nc3c4cc([N+](=O)[O-])cc([N+](=O)[O-])c4n(CCN(C)C)c3nc2cc1C	57.2%	65.6%	72.3%	68.2%	81.6%	77.1%	92.4%	87%	98.6%
N#CC1=C(N)Oc2c(c(N)nn2-c2ccccc2)C1c1ccc(Cl)cc1 (stereo not drawn)	107%	107%	77.3%	94.7%	94.9%	91.7%	101%	86%	100%
